CHT PAM = CHT positive allosteric modulators, primary screen, cell-based, membrane potential dye, choline EC20; CHT-expressing cells; active compounds read high; LV-AA mutant CHT in HEK293 cells; B-score at 10 µM; actives 0.49% (n = 310,000); AID 488977, 2010;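 active = initial fluorescence not abnormally high and integrated response B-score, plate-corrected, over 3 SD above library mean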
HIF act = HIF pathway transcriptional activators, primary screen, cell-based, U2OS HRE-luciferase, luminescence | U2OS HRE-luciferase reporter; normalized: DMSO 0%, desferrioxamine 100% | activation, % at 7.5 µM (by protocol) | actives 0.32% (n = 300,000) | AID 1910, 2009;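 active = mean activation of at least 10% of the iron chelator positive control signal, with at least half of replicates also reaching 10%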
AI-2 QS modul = Vibrio harveyi AI-2 quorum sensing modulators, primary screen, JMH597 strain, luminescence/OD600 ratio; Vibrio harveyi JMH597 AI-2 luminescence/OD600 ratio, 9 h; active compounds read low; strain lacks LuxN and CqsS sensors; 0 = neutral-control median; activity change, % at 7.5 µM; actives 0.4% (n = 300,000); in the data active = activity change below about -75%, passing the limit was not always enough;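 also: luminescence divided by OD600 gain over 9 h not by final OD600 alone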
CHT inh = inhibitors of human choline transporter CHT; High affinity choline transporter 1 (Homo sapiens), Q9GZV3; CHT-expressing cells, membrane potential dye, choline response; active compounds read low; B-score at 10 µM; actives 0.86% (n = 310,000); AID 488975, 2010;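 active = B-score over 3 SD under the library average, and starting fluorescence ratio not unusually high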;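 also: choline stimulus applied at its EC90 after an EC20 pre-addition; B-score computed on integrated fluorescence ratio after choline addition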
Platelet DG rel = inhibitors of platelet dense granule secretion, primary screen, cell-based, MLPCN, human platelets. actives 0.22% (n = 300,000). human platelet-rich plasma, SFLLRN dense granule ATP release, luminescence. AID 1663, 2009. inhibition, %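 (compounds screened at 7.5 µM in platelet-rich plasma)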;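 active = mean replicate score, as percent of positive control, at or above 50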
VLA-4 inh = inhibition in human VLA-4 binding assay, primary screen, VLA-4 allosteric modulator project, MLPCN library, flow cytometry, VLA-4 expressing cells; Integrin alpha-4 (Homo sapiens), P13612; ligand binding flow cytometry; inhibition, % (about 7 µM as worked out from the volumes in the protocol); actives 0.2% (n = 330,000); in the data active = inhibition above about 50%
CHT activ conf = CHT activators, confirmation, cell-based, membrane potential dye, duplicate; shares compounds with CHT PAM; CHT-expressing cells, membrane potential dye fluorescence (FDSS); % of choline EC20–EC90 response window; HEK293 expressing CHT LV-AA mutant; choline added at its EC20; activation, % at 10 µM; actives 91% (n = 2,500); AID 504833, 2011;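 active = primary screen active, with duplicate mean activation above negative control mean plus 3 SD, cut at about 11% in these data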
HEK293 MP dye = membrane potential response in parental HEK293 cells, counter-screen for CHT activator project, cell-based, membrane potential dye | shares compounds with CHT PAM | membrane potential dye fluorescence (FDSS); measured after EC20 choline addition | ratio readout change at 10 µM, hits read low | actives 62% (n = 2,500) | AID 623908, 2012;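 active = duplicate-averaged ratio beyond 3 SD from buffer wells, up or down, though filed actives are nearly all decreases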
* marks the source's active call; other numbers are inactive results; i = inactive; . = not tested or not shown. An excerpt weighted towards active compounds, which were near 2.2% of everything screened.

SMILES	CHT PAM	HIF act	AI-2 QS modul	CHT inh	Platelet DG rel	VLA-4 inh	CHT activ conf	HEK293 MP dye
COC(=O)c1sc(NC(=O)C(C)c2ccccc2)nc1C (stereo not drawn)	6.7*	0	9	i	2	28	30*	i
CCn1cc(C(=O)O)c(=O)c2cnc(N3CCN(C(=S)Nc4ccccc4C(F)(F)F)CC3)nc21	i	0	15	i	-3	9	.	.
O=C(c1ccc(Cl)s1)N1CCN(S(=O)(=O)c2ccc(Cl)cc2)CC1	.	.	.	.	.	-9	.	.
Cc1ccc(C)c(S(=O)(=O)N(C)C2CCS(=O)(=O)C2)c1 (stereo not drawn)	i	0	19	i	6	12	.	.
O=C(Nc1ccc2nccnc2c1)c1cnccn1	7.5*	4	22	i	4	13	53*	-58*
COc1ccccc1N1CCN(C(c2ccccc2)c2nnnn2CCc2ccccc2)CC1 (stereo not drawn)	i	0	-6	i	-1	-5	17*	i
Cc1cc(C)nc(SCc2cc(=O)c(OC(=O)c3ccc(S(=O)(=O)N(C)C)cc3)co2)n1	i	-1	38	i	-2	9	.	.
COc1cccc(NC(=O)CCC(=O)Nc2cccc(OC)c2)c1	i	0	25	i	1	24	.	.
COc1cccc(/C=N/n2c(-c3cc(C)[nH]n3)n[nH]c2=S)c1O	i	0	28	i	-8	7	.	.
CCS(=O)(=O)c1ncc(Cl)c(C(=O)Nc2ccc(C)cc2)n1	i	-17	-5	i	-3	17	.	.
Cc1cc(N2CCN(C(=O)Nc3ccc(F)cc3F)CC2)c2ccccc2n1	6.6*	1	11	i	-2	-2	53*	-71*
CN(C)c1cc(NC(=O)CNC(C)(C)C)c2ccccc2n1	i	2	11	i	14	0	26*	-55*
CC1Cc2cc(S(=O)(=O)N3CCN(c4ccccc4F)CC3)ccc2N1C(=O)C1CC1 (stereo not drawn)	7.5*	0	10	i	-5	-4	20*	i
COC(=O)c1ccc(Cn2cc([N+](=O)[O-])cn2)cc1	i	0	-3	i	10	18	.	.
COc1cccc2cc(C(=O)OC3CCN(C)CC3)c(=O)oc12	6.7*	0	3	i	37	-5	43*	-38*
N#C/C(=C\c1c(N2CCCCC2)nc2ccccn2c1=O)C(=O)NC1CCS(=O)(=O)C1 (stereo not drawn)	13*	0	6	i	7	-9	0	-62*
COc1cccc(C(c2nnnn2Cc2ccco2)N2CCN(c3cccc(C)c3C)CC2)c1OC (stereo not drawn)	7.1*	0	5	i	-5	0	20*	i
COc1ccc(/C=C2\SC(=S)N(NS(=O)(=O)c3ccccc3)C2=O)c(OC)c1	i	0	60	i	-3	2	.	.
COc1ccc(NC(=O)CCCC(=O)OCC(=O)c2cccc(OC)c2)cc1	i	0	28	i	3	9	.	.
COc1ccccc1C(=O)NC(CCSC)C(=O)NCCCn1nc(C)cc1C (stereo not drawn)	i	0	12	i	2	0	.	.
CCCN(CC(=O)Nc1cc(Cl)ccc1Cl)C(=O)/C=C/c1ccco1	6.8*	0	25	i	15	-6	31*	i
Cc1ccc2nc3ccc(N4CCCC4)nn3c(=O)c2c1	i	2	21	i	-3	6	44*	-46*
CCCc1cc(=O)oc2c3c(cc(OCC(=O)NCC4CCC(C(=O)O)CC4)c12)OC(C)(C)CC3 (stereo not drawn)	i	0	0	i	-4	-24	7	i
Cc1ccc(C(=O)N[C@H](C(=O)OCc2cc(=O)n3c(n2)sc2ccccc23)C(C)C)cc1	i	0	19	i	-2	.	.	.
COc1cccc(N2CCN(C(=O)c3ccc(CS(=O)c4ccc(Cl)cc4)o3)CC2)c1 (stereo not drawn)	i	-1	1	i	7	14	21*	i
SMILES	CHT PAM	HIF act	AI-2 QS modul	CHT inh	Platelet DG rel	VLA-4 inh	CHT activ conf	HEK293 MP dye
Oc1ccccc1-c1nc(NC2CCCC2)c2ccccc2n1	i	0	15	i	6	7	.	.
O=C(Cc1csc(Nc2nc(=S)[nH]c3ccccc23)n1)N1CCN(c2cccc(C(F)(F)F)c2)CC1	i	-2	24	i	2	5	.	.
Cc1nc2ccccc2c2c1CC(C)S2 (stereo not drawn)	i	0	16	i	6	-3	42*	-53*
CCOC(=O)c1cc(CC)sc1NC(=O)CN1C(=O)C(=O)N(CC(C)C)C1=O	i	0	12	i	-1	-1	.	.
CCSc1nnc(CCNC(=O)OC(C)(C)C)o1	i	0	9	i	11	10	.	.
NCCc1nnc(SCc2ccc(F)cc2)o1	i	-1	0	i	-10	23	.	.
Cn1ccnc1/C(=N\NC(=O)c1ccccc1)c1cccc([N+](=O)[O-])c1	i	-1	1	i	-4	8	.	.
O=c1[nH]cccc1-c1nc2ccccc2[nH]1	i	3	21	i	4	5	34*	-30*
CN(C(=O)CSc1nnc(-c2ccccc2)o1)c1c(N)n(Cc2ccccc2)c(=O)[nH]c1=O	i	0	11	i	-1	8	.	.
COc1ccc(C(=O)NCCn2cc(SCC(=O)Nc3nnc(C)s3)c3ccccc32)cc1	i	1	35	i	-11	8	.	.
COc1cnc(-c2ccccn2)nc1NC(C)C	7.8*	178*	22	i	0	10	27*	-58*
Cc1ccc2cc(CCNC(=O)CCCc3ccccc3)c(=O)[nH]c2c1C	i	-1	-4	i	-12	-7	.	.
